Source: the supplement of paper PMC4894684
Where a name gives a salt, the structure may show the parent alone. ± gives the standard deviation of the averaged measurements.

Test system: Toxoplasma gondii RH (in HFF)
Assay: parasite growth relative to the screen mean (all compounds = 100%); higher = less inhibition of parasite growth
Conditions: 5 µM; 72 h; oxygen 21 %
In short: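 Parasite growth was reported relative to the screen mean. In that scale, the mean of all compounds equals 100%, and values are averaged over two screens. Compounds from 10 mM DMSO stocks were pin-transferred to 5 µM final onto confluent human foreskin fibroblasts in 96-well plates, infected within 2 h with RH β-Gal–GFP Toxoplasma (MOI 1:5) and grown 72 h at 21% O2, with parasite number read by a CPRG β-Gal assay against in-plate standard curves. Uninfected host-cell viability was checked with CellTiter-Blue.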

Structure (SMILES)	parasite growth [%]
C[C@H](NC(=O)/C(C#N)=C/c1ccc(O)c(O)c1)c1ccccc1 [Tyrphostin B44, (+) enantiomer]	154 ± 41
[O-][S+](c1ccccc1)c1ccc2nnnn2n1 (stereo not drawn)	111.89 ± 0.016
Cc1cc(I)ccc1Nc1c(C(=O)NOCC2CC2)cc(F)c(F)c1F	107 ± 21
Cn1cc(C2=C(c3ccc(Cl)cc3Cl)C(=O)NC2=O)c2ccccc21	136 ± 4.2
CN(C)CCCSc1ccccc1NC(=O)/C=C/c1ccccc1 [Cinanserin hydrochloride]	120 ± 9.6
NC(=O)Nc1sc(-c2ccc(F)cc2)cc1C(N)=O	77.1 ± 11
Cn1cccc1/C=C1\C(=O)NC(=O)c2ccccc21	121 ± 6.4
CNC(=O)[C@H]1O[C@@H](n2cnc3c(NCc4cccc(I)c4)ncnc32)[C@H](O)[C@@H]1O	117 ± 14
O=S(=O)(c1ccccc1)N(CC(F)(F)F)c1ccc(C(O)(C(F)(F)F)C(F)(F)F)cc1	132 ± 5.8
O=C(O)CN1C(=O)c2cccc3cccc(c23)C1=O [Alrestatin]	100 ± 26
Cc1ccccc1C(=O)c1ccc(Nc2ccc(Br)cc2N)cc1Cl	172 ± 48
CC(C)C[C@H](NC(=O)[C@@H](O)[C@H](N)Cc1ccccc1)C(=O)O [Bestatin]	136 ± 6.9
O=C1c2ccccc2CCC1CNCCc1ccc(O)cc1 (stereo not drawn) [HEAT hydrochloride]	68.1 ± 13
CO[C@@H]1[C@H](O)[C@@H](CO)O[C@H]1n1cnc2c(NC3CCCCC3)ncnc21	103 ± 24
CCCNC(=O)N1N=C(c2ccc(N)cc2)c2cc3c(cc2C1C)OCO3 (stereo not drawn)	99.9 ± 32
COc1cc2c(cc1O)CC[C@@H]1[C@@H]2CC[C@]2(C)[C@@H](O)CC[C@@H]12 [2-Methoxyestradiol]	174 ± 46
CN(Cc1ccccc1)C(=O)[C@H](Cc1ccc2ccccc2c1)NC(=O)[C@@H]1CCCN1C(=O)Nc1ccccc1[N+](=O)[O-]	110 ± 9.9
CCCCOC(=O)c1cc2c(cn1)[nH]c1ccccc12	150 ± 37
C=C1C(=O)O[C@H]2[C@H]1CC/C(C)=C/CC[C@@]1(C)O[C@@H]21 [Parthenolide]	87.7 ± 4.2

Structure (SMILES)	parasite growth [%]
O=C(O)c1c(Sc2ccccc2)c2cc(Cl)ccc2n1Cc1ccc(Cl)cc1	88.5 ± 6.7
CCC(CC)(CC(=O)Nc1cccc(/C=C/c2nc(C3CCC3)cs2)c1)C(=O)O [Cinalukast]	115 ± 12
OCCNCCCOc1cccc(Cl)c1Cl [2,3-DCPE hydrochloride]	103 ± 8.3
O=C(O)C(=O)O.[NH-][C@@H]1CCCC[C@H]1[NH-].[Pt+2] [Oxaliplatin]	143 ± 2.5
CN(CCOc1ccc(C[C@H](Nc2ccccc2C(=O)c2ccccc2)C(=O)O)cc1)c1ccccn1	30 ± 17
CCCCN1CCCC1CNC(=O)c1cc(C#N)c2ccccc2c1OC (stereo not drawn) [Nafadotride]	127 ± 15
O=C1NC(=O)C(c2ccccc2[N+](=O)[O-])=C1Nc1ccc(O)c(Cl)c1	155 ± 3.7
O=C(c1ccc(Nc2nccc(-c3cc4ccccc4s3)n2)cc1)N1CCC(N2CCCC2)CC1	< 0
NCCCCNCCCN [Spermidine trihydrochloride]	90.6 ± 7.8
O=c1cc(N2CCOCC2)oc2c1ccc1ccccc12	89.2 ± 2.4
CCN(CC)CCOCCOC(=O)C1(c2ccccc2)CCCC1 [Carbetapentane citrate]	137 ± 18
CC(Cc1ccccc1)(NC(=O)CN)c1ccccc1 (stereo not drawn) [Remacemide hydrochloride]	129 ± 5.9
CCCCCCN(CCCCCC)C(=O)Cc1c(-c2ccc(F)cc2)[nH]c2ccccc12	151 ± 28
OC[C@H]1O[C@@H](n2cnc3c(NC4CCCC4)ncnc32)[C@H](O)[C@@H]1O [N6-Cyclopentyladenosine]	77.4 ± 7.7
CN1CCN(C2=Cc3ccccc3Oc3ccc(Cl)cc32)CC1	31.7 ± 7.6
CC1(C)CC(=O)C(C2C3=C(CC(C)(C)CC3=O)Oc3ccccc32)C(=O)C1 (stereo not drawn)	127 ± 18
CC[C@H](C)C(=O)O[C@H]1C[C@H](O)C=C2C=C[C@H](C)[C@H](CC[C@@H](O)C[C@@H](O)CC(=O)O)[C@H]21 [Pravastatin sodium salt]	127 ± 9.5
CNc1cc2c(Nc3cccc(Br)c3)ncnc2cn1	128 ± 11
COc1cc2nc(N3CCN(C(=O)c4ccco4)CC3)nc(N)c2cc1OC [Prazosin hydrochloride]	73.4 ± 17
